Reference: PubChem BioAssay AID2599 (Sanford-Burnham Center for Chemical Genomics, 2010)
Among all 330,000 compounds or so, about 5,800 (1.8%) were called active.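 Rule for the calls: active = inhibition above about 50% at the single tested dose (limit read from the data); inactive = the rest.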 This excerpt belongs to a sample that is enriched for actives.

These compounds were tested against Sentrin-specific protease 6 (Homo sapiens) (UniProt Q9GZR1) (assay: SENP6 protease inhibitors, primary screen, biochemical, luminescence, uHTS (AID 2599;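 note: plate controls were DMSO wells with enzyme for no effect and DMSO wells lacking enzyme for full effect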)). Conditions: Recombinant SENP6 catalytic domain, aminoluciferin luminescence; at 10 µM; active compounds read high.
Sentrin-specific protease 6 (Homo sapiens), sequence (Q9GZR1 628-1112 limits assumed): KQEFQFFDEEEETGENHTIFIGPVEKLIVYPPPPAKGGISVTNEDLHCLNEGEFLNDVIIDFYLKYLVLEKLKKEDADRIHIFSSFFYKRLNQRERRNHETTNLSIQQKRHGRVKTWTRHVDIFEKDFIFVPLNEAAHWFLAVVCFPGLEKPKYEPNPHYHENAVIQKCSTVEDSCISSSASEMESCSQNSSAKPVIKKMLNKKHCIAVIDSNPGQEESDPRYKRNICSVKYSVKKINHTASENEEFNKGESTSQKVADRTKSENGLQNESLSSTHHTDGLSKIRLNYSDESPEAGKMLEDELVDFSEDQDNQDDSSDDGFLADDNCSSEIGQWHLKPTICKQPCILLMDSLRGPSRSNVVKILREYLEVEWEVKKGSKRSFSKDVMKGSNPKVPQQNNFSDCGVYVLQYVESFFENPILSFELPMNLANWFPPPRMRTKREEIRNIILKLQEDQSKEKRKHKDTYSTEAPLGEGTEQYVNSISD

SMILES | inhibition
Cc1nn2c(NCCN(C)C)c3c(nc2c1-c1ccccc1)CCC3 | -33.9% (inactive)
O=C(NC1CCCCC1)c1ccc(-c2ccc(Cl)cc2)o1 | -2.51% (inactive)
O=C(CCCN1C(=O)/C(=C/c2ccccc2)SC1=S)Nc1ccc(O)cc1 | 21.3% (inactive)
Cc1ccc(/C=C(\C#N)C(=O)Nc2cccc3ncccc23)o1 | -57.2% (inactive)
Clc1ccc(Nc2nc(-c3cccs3)cs2)nc1 | 35.3% (inactive)
O=C(Nc1ccc2oc(-c3ccc4ccccc4c3)nc2c1)c1cccs1 | -13.1% (inactive)
COc1ccc(N=C(C)c2sc3ccccc3c2O)cc1 | 82.8% (active)
O=C(Nc1ccc(-c2ccc3nncn3n2)cc1)C1CCCCC1 | -18.8% (inactive)
Cn1c(-c2ccco2)nc2cc3ccccc3cc21 | 98.6% (active)
CCN(CC)CCOCCOc1ccc(Cl)c2ccccc12 | -6.66% (inactive)
COc1ccc(-c2nc(-c3ccccc3)no2)c(OC)c1 | 97.7% (active)
COc1ccc(/C=N/NC(=O)c2ccncc2)cc1CN1CCCc2ccccc21 | -2.09% (inactive)
O=C(OCc1ccc(Br)cc1)c1cccc(-c2nnc(-c3ccccc3)o2)c1 | -4% (inactive)
O=C(Nc1cccc([N+](=O)[O-])c1)c1ccc2c(c1)OCO2 | 66.7% (active)
CC1(c2ccc(Cl)cc2)NC(=O)N(CC(=O)c2ccc3c(c2)OCO3)C1=O (stereo unspecified) | -6.26% (inactive)
COc1ccc(C2=NN(c3nc4ccccc4s3)C(=O)C2)cc1 | 2.49% (inactive)

SMILES | inhibition
CN1CCNC(=O)C1CC(=O)N1CC=C(c2ccc(F)cc2)CC1 (stereo unspecified) | 4.55% (inactive)
Cc1ccc(C(=O)NNC(=O)c2ccc3c(c2)OCCO3)cc1 | 16.5% (inactive)
Cn1cccc1C(=O)NC(=O)COC(=O)Cc1coc2ccc3ccccc3c12 | -4.09% (inactive)
COC(=O)c1sc(NC(=S)NC(=O)c2ccc(C)cc2)nc1C | -20% (inactive)
Nc1c(N(CCCO)C(=O)C2CCCC2)c(=O)[nH]c(=O)n1Cc1ccccc1 | -9.42% (inactive)
Cc1noc(/C=C/c2ccco2)c1S(=O)(=O)N1CCC(C(=O)N2CCc3ccccc32)CC1 | -4.32% (inactive)
COc1ccc(Cl)cc1NS(=O)(=O)c1cccc(C(=O)NC2CCC(O)CC2)c1 (stereo unspecified) | 3.9% (inactive)
CCCCN(C(=O)COc1ccc(NC(C)=O)cc1)C1CCS(=O)(=O)C1 (stereo unspecified) | -10.3% (inactive)
CN(CC(=O)Nc1ccc(Cl)cc1)C(=O)c1ccc(COc2ccccc2)cc1 | 18.3% (inactive)
COc1cccc(-c2nc3cc(C)ccc3o2)c1 | 97.8% (active)
N#CCc1c(C#N)c(N)nc(N2CCCC2)c1C#N | -5.83% (inactive)
CCOc1cnc(C(=O)NNC(=O)c2ccccc2Br)o1 | -9.25% (inactive)
CC(=O)Nc1ccc(S(=O)(=O)NNC(=O)CCc2ccccc2)cc1 | -9.47% (inactive)
COc1ccccc1NC(=O)c1cc(Cl)nc2ccccc12 | -4.88% (inactive)
Nc1ccn(CC(=O)N2CCN(c3ccccn3)CC2)c(=O)n1 | -3.83% (inactive)
